The list is not random: actives were taken first. Their share in the collection is about 21%.
CYP2C19 inh = blocks human cytochrome P450 2C19. CYP2C19 Supersomes, luciferin-H EGE luminescence, 30 min. 96,000 tested, 21% active. P33261. inhibition, % at 5 µM;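 active means CYP2C19 inhibition above a set limit at 5 µM in the primary screen, cut at about 50% in these data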
Target sequence (P33261 whole entry, looked up): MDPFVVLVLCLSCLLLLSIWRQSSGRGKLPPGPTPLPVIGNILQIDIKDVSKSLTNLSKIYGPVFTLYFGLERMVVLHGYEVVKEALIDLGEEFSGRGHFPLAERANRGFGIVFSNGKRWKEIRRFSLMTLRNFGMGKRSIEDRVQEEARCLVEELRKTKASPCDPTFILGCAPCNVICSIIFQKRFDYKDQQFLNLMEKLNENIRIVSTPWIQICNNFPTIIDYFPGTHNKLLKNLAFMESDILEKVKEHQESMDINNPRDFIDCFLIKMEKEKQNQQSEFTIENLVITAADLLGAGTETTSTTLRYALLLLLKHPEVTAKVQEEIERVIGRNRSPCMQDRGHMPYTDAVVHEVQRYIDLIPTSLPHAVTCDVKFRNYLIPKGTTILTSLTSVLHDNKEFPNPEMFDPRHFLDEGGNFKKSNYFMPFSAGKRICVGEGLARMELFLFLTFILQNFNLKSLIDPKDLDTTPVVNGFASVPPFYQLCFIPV
CYP2C9 inhib = human CYP2C9 inhibition | P11712 | CYP2C9 Supersomes, luciferin-H conversion, luminescence | inhibition, % at 5 µM | 96,000 tested, 20% active;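 active means blocking of liver enzyme CYP2C9 beyond about 50% at 5 µM, limit read from the data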
MRP-1 activ = MRP-1 activation; H69AR cells + doxorubicin, viability rescue, CellTiter-Glo; viability increase, % at 10 µM; 140,000 tested, 0.61% active; AID 799;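 active means viability gain under doxorubicin at or above a set limit, the compound median plus 3 SD, cut at about 4.7% in these data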;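 further: MRP-1 overexpressing cells given doxorubicin 25 µM after compound pretreatment; 18-22 h compound pretreatment then 72 h with doxorubicin before readout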
CYP2C19 activ = cytochrome P450 2C19 (human) activation | P33261 | recombinant CYP2C19, luciferin-H EGE luminescence; active compounds read high; 0 = fully inhibited enzyme, 1 = untreated enzyme | activation factor at 5 µM | 96,000 tested, under 10 active | AID 1025;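 active means activation factor of at least 2 at 5 µM in the primary screen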
MRP resist rev = reverses drug resistance mediated by MRP | 85,000 tested, 0.04% active | AID 602 | differential viability (reversal), % at 10 µM | H69AR cells + 2 uM doxorubicin, CellTiter-Glo, 72 h;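 active means viability drop by adding the cancer drug above about 55%, with treated viability meeting a 40% cutoff, limit read from the data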;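 further: larger differential means the compound sensitizes cells more to doxorubicin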
CYP2C9 activ = CYP2C9 (human) activation; P11712; recombinant CYP2C9, luciferin-H conversion, luminescence; active compounds read high; factor 1 = untreated enzyme, 0 = blocked; activation factor at 5 µM; 96,000 tested, 1.4% active;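 active means activation factor of 2 or more for CYP2C9 at a 5 µM dose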
Of the large screens only hits and unclear results are named; the others gave an inactive call.

CCn1c(COc2ccc3c(c2)CCCC3)nnc1SCC(=O)Nc1ccc(C(=O)OC)cc1	none (no result: CYP2C19 inh, CYP2C9 inhib, CYP2C19 activ, MRP resist rev, CYP2C9 activ)
O=C(c1cnc2n(c1=O)CCS2)N1CCN(c2ccccc2F)CC1	none
O=C(COC(=O)Cc1ccsc1)Nc1ccc(S(=O)(=O)N2CCOCC2)cc1	none (no result: CYP2C19 inh, CYP2C9 inhib, CYP2C19 activ, MRP resist rev, CYP2C9 activ)
CCOCCCn1c(SC(C(=O)Nc2cc(C)ccc2C)c2ccccc2)nnc1-c1ccc(Cl)cc1 (configuration not stated)	none (no result: CYP2C19 inh, CYP2C9 inhib, CYP2C19 activ, MRP resist rev, CYP2C9 activ)
Nc1cc(C(=O)N2CCCC2)cc(C(=O)N2CCCC2)c1	none
O=c1c2ccccc2c2ccccc2c(=O)n1Cc1ccco1	CYP2C19 inh 81, CYP2C9 inhib 73
CC(C)(C)CC(=O)NC(=S)Nc1ccccc1C(F)(F)F	CYP2C9 inhib 52 (no result: MRP resist rev)
O=C(Nc1ccc(Cl)c(Cl)c1)N(Cc1cccnc1)Cc1ccco1	CYP2C19 inh 99, CYP2C9 inhib 100
N#Cc1c2n(c3c(=O)n(Cc4ccccc4Cl)cnc13)CCCC2	CYP2C19 inh 99, CYP2C9 inhib 92
COc1ccc2c(c1)c(C(C)=O)c(C)n2-c1ccccc1	CYP2C19 inh 97, CYP2C9 inhib 88
CCCc1cc(C(=O)NNC(=S)Nc2cccc(C)c2)cs1	none (no result: CYP2C19 inh, CYP2C9 inhib, CYP2C19 activ, MRP resist rev, CYP2C9 activ)
O=c1c2ccccc2nnn1CSc1nnc(-c2cccc(S(=O)(=O)N3CCCCC3)c2)o1	CYP2C19 inh 75, CYP2C9 inhib 81
O=C(Nc1ccon1)c1cc2c(s1)CCCC2	MRP-1 activ 4.8
O=C(CSc1nnc(-c2cccnc2)o1)c1cc2ccccc2oc1=O	CYP2C9 inhib 70
CCc1ccccc1NC(=O)CSc1nc2n[nH]c(C)c2c(=N)n1-c1cccc(OC)c1	none (no result: CYP2C19 inh, CYP2C9 inhib, CYP2C19 activ, CYP2C9 activ)
c1ccc(Cn2ncc3c2ncn2c(-c4ccncc4)nnc32)cc1	CYP2C19 inh 85.3 (no result: MRP-1 activ)
O=C(N/C(=C/c1cccc([N+](=O)[O-])c1)C(=O)N1CCCCCC1)c1cccs1	none (no result: CYP2C19 inh, CYP2C9 inhib, CYP2C19 activ, MRP resist rev, CYP2C9 activ)
Cc1ccc(C)c(N2CCN(c3nnnn3-c3ccccc3)CC2)c1	CYP2C19 inh 98.9, CYP2C9 inhib 91.1
CC(C)NC(=O)c1onc(CSc2ccc(F)cc2)c1C(=O)O	none (no result: MRP resist rev)
O=C1C=C(Nc2ccc(O)cc2)CC(c2ccco2)C1 (configuration not stated)	none (no result: CYP2C19 inh, CYP2C9 inhib, CYP2C19 activ, CYP2C9 activ)
COCC(=O)N1CCC(n2nnc3cc(F)ccc32)CC1	none
CC1=C(C(=O)OC(C)C)C(C)C(C(=O)OC(C)C)=C(C)N1	CYP2C19 inh 100.4, CYP2C9 inhib 92.3
CCOc1cc(S(=O)(=O)Nc2ccc(CC)cc2)ccc1Cl	CYP2C9 inhib 80
CCOC(=O)c1c(C)[nH]c(C(=O)OC/C(O)=C(\C#N)c2nc3ccccc3[nH]2)c1C	CYP2C19 inh 58.1, CYP2C9 inhib 81.4
S=c1[nH]nc(-c2ccccn2)n1/N=C/c1cccc2ccccc12	none (no result: CYP2C19 inh, CYP2C9 inhib, CYP2C19 activ, MRP resist rev, CYP2C9 activ)
Cc1ccccc1CS(=O)(=O)c1nnc([C@H](Cc2ccccc2)NC(=O)OC(C)(C)C)o1	CYP2C9 inhib 66
S=C(Nc1ccc(Cl)cc1)c1sc(N2CCCCC2)nc1N1CCOCC1	none (no result: CYP2C19 inh, CYP2C9 inhib, CYP2C19 activ, MRP resist rev, CYP2C9 activ)
COc1cc2c(cc1NC(=O)CC1SC(N3CCCC3)=NC1=O)oc1ccccc12 (configuration not stated)	none
O=C(CSc1ncc(-c2ccc(F)cc2)n1Cc1ccco1)Nc1ccc2c(c1)OCO2	CYP2C9 inhib 73
O=C(c1cnn2cccnc12)N1CCN(c2ccccc2)CC1	CYP2C19 inh 87
COCCCNC(c1ccccc1)c1ccncc1 (configuration not stated)	CYP2C19 inh 86, CYP2C9 inhib 65
CCCc1[nH]nc2c1C(c1ccc(OC)c(Cn3nnc4ccccc43)c1)C(C#N)=C(N)O2 (configuration not stated)	CYP2C9 inhib 62
COc1ccc(NC(=O)c2noc3c2CCC3)cc1	CYP2C19 inh 62
CC1(C)CC(=O)C=C(OC(=O)c2ccc(Cl)cc2)C1	CYP2C9 inhib 53.1 (no result: MRP resist rev)
Cc1nc2ccccc2n1C(=O)c1cc(-c2ccc(Br)cc2)nc2ccccc12	CYP2C9 inhib 78.8 (no result: MRP resist rev)
Cc1ccccc1NC(=S)NCCc1ccc(S(N)(=O)=O)cc1	none (no result: CYP2C19 inh, CYP2C9 inhib, CYP2C19 activ, MRP resist rev, CYP2C9 activ)
CCC1(C)Cc2ccccc2C(Nc2c(C)n(C)n(-c3ccccc3)c2=O)=N1 (configuration not stated)	none
O=C(CCl)Nc1cc(-c2ccccc2)nn1-c1ccccc1	CYP2C19 inh 83, CYP2C9 inhib 60
Brc1ccc(C2C3=C(Nc4ncnn42)c2ccccc2OC3c2ccncc2)cc1 (configuration not stated)	CYP2C19 inh 55, CYP2C9 inhib 89
CCCCCCCc1nc2c(=O)[nH]c3ccccc3c2o1	none (no result: CYP2C19 inh, CYP2C9 inhib, MRP-1 activ, CYP2C19 activ, CYP2C9 activ)
CCCCCCCCCCOC(=O)c1csc2nnsc12	none (no result: CYP2C19 inh, CYP2C9 inhib, CYP2C19 activ, CYP2C9 activ)
CCc1ccc(C(C)NC(=O)c2ccc(F)cc2)cc1 (configuration not stated)	CYP2C19 inh 55, CYP2C9 inhib 51 (no result: MRP resist rev)
COc1ccc(CC(=O)Nc2ccccc2C(=O)N2CCOCC2)cc1OC	none (no result: CYP2C19 inh, CYP2C9 inhib, CYP2C19 activ, MRP resist rev, CYP2C9 activ)
Cc1cc(C)nc(NS(=O)(=O)c2ccc(NC(=O)CCC3COc4ccccc4O3)cc2)n1 (configuration not stated)	none
O=C1c2ccccc2NC(c2ccccc2Cl)N1N=C1CCCCCC1 (configuration not stated)	none (no result: CYP2C19 inh, CYP2C9 inhib, CYP2C19 activ, MRP resist rev, CYP2C9 activ)
c1cnc2ccc(C(c3nnnn3C3CCCC3)N3CCN(c4nc5ccccc5s4)CC3)cc2c1 (configuration not stated)	CYP2C19 inh 70, CYP2C9 inhib 88
CC(=O)NCCC(=O)Nc1ccc(C)c(F)c1	none
COc1cccc(NC(=O)N2CCCC2C(=O)NC2CC2)c1 (configuration not stated)	none
O=C(CCCOc1ccc(Cl)cc1)N1CCOCC1	CYP2C19 inh 87
CC(CCc1ccccc1)NC(=O)C1CCN(C(=O)c2sccc2-n2cccc2)CC1 (configuration not stated)	CYP2C19 inh 72, CYP2C9 inhib 78
Cc1c(NC(=O)CC(=O)Nc2c(C)n(C)n(-c3ccccc3)c2=O)c(=O)n(-c2ccccc2)n1C	none
Cc1ccc(CNC(=O)C(Cc2ccccc2)NS(=O)(=O)c2cccs2)cc1 (configuration not stated)	CYP2C19 inh 60.7
Oc1ccccc1/C=N/n1cnnc1	none
O=C(CNc1ccccc1-c1ccccc1)NCc1ccccc1	none (no result: CYP2C19 inh, CYP2C9 inhib, CYP2C19 activ, MRP resist rev, CYP2C9 activ)
Cc1c(C)n(C(=O)CN2CCN(c3ccccc3)CC2)c2ccccc12	CYP2C19 inh 56
CCOc1ccc(S(=O)(=O)N2CCc3ccccc3C2)cc1	none
CS(=O)(=O)N(CC(=O)N1CCOCC1)Cc1ccc(Cl)cc1	CYP2C19 inh 56.2
CCOC(=O)c1cc2sc(C)cc2n1CCCN1C(=O)c2ccccc2C1=O	CYP2C9 inhib 57
O=C1c2ccccc2CCC12N=NCC2c1ccc(Cl)cc1 (configuration not stated)	CYP2C19 inh 84.4
CC1=C(C(=O)OC2CCCCCCC2)C(c2ccc(O)cc2)NC(=O)N1 (configuration not stated)	CYP2C19 inh 82, CYP2C9 inhib 92 (no result: MRP-1 activ)
Cc1cc(C)c2oc(C(=O)Nc3ccc(S(=O)(=O)N4CCCC(C)C4)cc3)cc(=O)c2c1 (configuration not stated)	none (no result: CYP2C19 inh, CYP2C9 inhib, CYP2C19 activ, MRP resist rev, CYP2C9 activ)
O=C(COC(=O)c1cnccn1)c1ccc(Br)cc1	none
CCCc1nn(C)c2c1C(c1ccncc1)C(C#N)=C(N)O2 (configuration not stated)	CYP2C9 inhib 72.4

High-throughput results: PubChem BioAssay, several laboratories
